Assay results published in PubChem BioAssay (EPA / NIEHS).
Results filed as inconclusive are left out. The source made the active and inactive calls. How the source made its calls: active means hit-call score of the fitted dose curve at least 0.9, where 1 is the maximum; inconclusive means response in the unintended direction; inactive means score below 0.9.

The compounds below were run against Cytochrome P450 2C19 (Homo sapiens) (UniProt P33261) (assay: NVS_ADME_hCYP2C19: NovaScreen (NVS) CYP450-related Enzyme Activity (ADME) Assay for human CYP2C19 (AID 2283113);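 further: potency for inhibition seen as loss of fluorescent signal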).
Outline: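 Compounds first screened in duplicate at 10 uM, then confirmed in concentration series. Insect-cell-expressed human CYP2C19 turned over a fluorogenic substrate, and fluorescence was read after 1 h. Inhibition taken as signal loss relative to acetonitrile.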
With `Cc1ccc(N=Nc2c(O)ccc3ccccc23)c(C)c1` the AC50 was 565 nM (active). `CC(C)CCOCCC(C)C` was tested, and the AC50 was 5000 nM (active). With `c1cc[nH]c1` the AC50 was 992 nM (active). In the case of `CCCCCCCCCCCCCCC`, the AC50 was 10000 nM (active). With `CCCCCCCCCCCCCCCCCC[N+](C)(C)Cc1ccccc1` the AC50 was 1800 nM (active).

The compounds below were run against human AKT serine/threonine Kinase 1 (AKT1), AKT1 (gene 207) (UniProt P31749) (assay: NVS_ENZ_hAKT1: NovaScreen (NVS) Enzymatic Assay for human AKT serine/threonine Kinase 1 (AKT1) (AID 2283138)).
Chain of human AKT serine/threonine Kinase 1 (AKT1), AKT1 (gene 207) (P31749 whole entry, looked up): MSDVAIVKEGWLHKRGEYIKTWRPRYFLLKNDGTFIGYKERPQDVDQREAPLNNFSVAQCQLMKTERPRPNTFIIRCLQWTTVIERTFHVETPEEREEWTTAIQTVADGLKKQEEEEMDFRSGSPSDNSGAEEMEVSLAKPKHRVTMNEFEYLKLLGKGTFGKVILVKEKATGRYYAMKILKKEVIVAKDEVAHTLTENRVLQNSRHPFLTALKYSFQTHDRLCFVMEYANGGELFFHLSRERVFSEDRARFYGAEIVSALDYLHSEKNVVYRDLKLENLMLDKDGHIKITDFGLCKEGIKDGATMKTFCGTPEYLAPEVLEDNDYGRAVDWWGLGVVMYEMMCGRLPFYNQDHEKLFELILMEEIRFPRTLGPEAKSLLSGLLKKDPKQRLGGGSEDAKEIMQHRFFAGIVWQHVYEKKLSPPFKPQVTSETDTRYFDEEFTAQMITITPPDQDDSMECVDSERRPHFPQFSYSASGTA
Outline: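 Fluorescence and mobility-shift readout of kinase activity, taken 1 h post-dosing in a cell-free format with recombinant protein. Primary screen at 25 uM in duplicate; hits (e.g. 30% inhibition) retested in concentration series topping at 50 uM.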
`O=C(CCCN1CCC(O)(c2ccc(Cl)cc2)CC1)c1ccc(F)cc1` was tested, and the outcome was “inactive”. In the case of `CCC(C)c1ccccc1O` (stereo not drawn), the outcome was “inactive”. For `CCCCCCCCCCCCOS(=O)(=O)O`, the outcome was “inactive”.

The compounds below were run against human Beta-secretase (BACE), BACE1 (gene 23621) (UniProt P56817) (assay: NVS_ENZ_hBACE: NovaScreen (NVS) Enzymatic Assay for human Beta-secretase (BACE) (AID 2283140);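 further: hits are inhibitors that reduce fluorescent substrate signal versus DMSO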).
Chain of human Beta-secretase (BACE), BACE1 (gene 23621) (P56817 whole entry, looked up): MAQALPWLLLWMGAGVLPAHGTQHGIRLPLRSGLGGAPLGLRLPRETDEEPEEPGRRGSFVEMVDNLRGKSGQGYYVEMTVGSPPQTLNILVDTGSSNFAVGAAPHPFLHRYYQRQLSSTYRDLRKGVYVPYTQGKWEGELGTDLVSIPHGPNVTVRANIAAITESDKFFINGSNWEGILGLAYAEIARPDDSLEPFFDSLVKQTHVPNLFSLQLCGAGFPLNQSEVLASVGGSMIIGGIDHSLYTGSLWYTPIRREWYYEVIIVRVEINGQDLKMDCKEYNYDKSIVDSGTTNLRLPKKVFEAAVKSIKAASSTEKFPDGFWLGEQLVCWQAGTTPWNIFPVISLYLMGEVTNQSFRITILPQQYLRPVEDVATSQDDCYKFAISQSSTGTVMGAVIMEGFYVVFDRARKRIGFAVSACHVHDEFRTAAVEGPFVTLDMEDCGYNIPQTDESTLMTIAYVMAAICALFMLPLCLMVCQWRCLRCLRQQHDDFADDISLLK
Procedure: NVS_ENZ_hBACE is a biochemical, single-readout assay that uses extracted gene-proteins from SF9 in a cell-free assay. Measurements were taken 1 hour after chemical dosing in a 96-well plate.NVS_ENZ_hBACE is one of one assay component(s) measured or calculated from the NVS_ENZ_hBACE assay. It is designed to make measurements of enzyme activity, a form of enzyme reporter, as detected with fluorescence intensity signals by Fluorescence technology.Data from the assay component NVS_ENZ_hBACE was analyzed into 1 assay endpoint. This assay endpoint, NVS_ENZ_hBACE, was analyzed in the positive analysis fitting direction relative to DMSO as the negative control and baseline of activity. Using a type of enzyme reporter, loss-of-signal activity can be used to understand changes in the enzymatic activity as they relate to the gene BACE1. Furthermore, this assay endpoint can be referred to as a primary readout, because […]. To generalize the intended target to other relatable targets, this assay endpoint is annotated to the protease intended target family, where the subfamily is aspartate protease.
Binding assays used specific radioligands (tritiated, iodinated) with non-radioactive competitive displacement ligands in agonist or antagonist protocols (as indicated) and various reference compounds and inhibitors to titrate specific binding to receptors and transporters. Most enzyme assays (CYPs, kinases, phosphatases, proteases, HDACs) used recombinant protein and specific substrates (fluorescence mostly, some colorimetric and radioactive) and inhibitors, followed by a biochemical separation of substrate and product. All assays for the biochemical HTS were initially run in duplicate at a single concentration (10 uM for CYP450 assays and 25 uM for all others). […] Each assay was run with positive and negative controls, and concurrent controls on every plate. The follow-up (secondary) screen tested active chemical-pairs in concentration series, as well as a few additional assays not tested in the primary screen, some selected negative inactives, and several cases re-run in the concentration series for confirmatory purposes.
`NS(=O)(=O)O` was tested, and the outcome was “inactive”. In the case of `CCOC(C)=O`, the outcome was “inactive”. `CCCCCCCCCCCCOS(=O)(=O)O` was tested, and the AC50 was 2910 nM (active). For `CNNCc1ccc(C(=O)NC(C)C)cc1`, the outcome was “inactive”. For `CN(Cc1cnc2nc(N)nc(N)c2n1)c1ccc(C(=O)N[C@@H](CCC(=O)O)C(=O)O)cc1`, the outcome was “inactive”.
